Laboratory results: PubChem BioAssay AID504466 (National Center for Advancing Translational Sciences (NCATS), 2011)
Among all 330,000 compounds or so, about 4,200 (1.3%) were called active. Another 6% or so got no clear call; they are omitted. Calls follow the shape of the dose curve; as a rule, active = well fitted activation curve with a large enough effect; inconclusive = small, poorly fitted or top-dose-only effect; inactive = no such curve, though single readings can be large or run the other way. The sample as a whole holds a higher share of actives than the screen did.
Potency is read from the fitted curve at half-maximal effect.

Assay: qHTS screen for small molecules that induce genotoxicity in human embryonic kidney (HEK293T) cells expressing luciferase-tagged ELG1; also: nearly all actives have a fitted effect of over 60% in size; as to activity change, positive = activation: % of control where 0% means no effect
Conditions: HEK293T ELG1-luciferase reporter, luminescence, 16 h; series mostly up to 46 µM; activity change, positive = activation: at the top concentration
In short: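 16 hr compound incubation (37 °C, 5% CO2) of HEK293T cells carrying luciferase-tagged ELG1; luciferase then measured by ONE-Glo luminescence after 30 min at RT.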
With `Cc1ccc(S(=O)(=O)N2C[C@@H]3CCCC[C@@H]3[C@@H](C)[C@H]2c2cn(Cc3ccccc3)c3ccc(F)cc23)cc1` the “activity change, positive = activation” value was -5.58% (inactive).
With `COc1cc2c(-c3ccc4c(c3)OCO4)c(-c3ccsc3)oc(=O)c2cc1OC` the “activity change, positive = activation” value was 0.908% (inactive).
In the case of `O=C(CNC(=O)c1ccco1)NNC(=O)c1ccc(Br)cc1`, the “activity change, positive = activation” value is reported as -1.29% (inactive).
With `Clc1ccc(-c2csc(-c3ccncc3)n2)cc1` the “activity change, positive = activation” value was 12.6% (inactive).
For `COc1ccccc1N(CC(=O)N/N=C(\C)c1ccccc1O)S(=O)(=O)c1ccc(C)cc1`, the “activity change, positive = activation” value was -10.2% (inactive).
In the case of `Cc1ccc(NC(=O)c2cnc(SCC(=O)NCC3CCCO3)n(C)c2=O)cc1` (stereo not given), the Potency is reported as 20.6 µM (active).
In the case of `COc1ccc(C(=O)Cc2cnn(-c3ccccc3)c2)c(O)c1`, the Potency is reported as 18.4 µM (active).
For `CCOC(=O)[C@@H]1[C@H]2COc3ccc(Br)cc3[C@H]2N2C(=O)N(c3ccc(C)cc3)C(=O)[C@@]12C`, the “activity change, positive = activation” value was -1.54% (inactive).
With `O=C(Nc1nc2ccccc2s1)c1ccc2c(c1)OCO2` the Potency was 0.58 µM (active).
With `CC(=O)Oc1ccc2c(c1)C(=O)c1ccccc1C2=O` the “activity change, positive = activation” value was 18.5% (inactive).
In the case of `COc1ccccc1CSc1nc2ccccc2[nH]1`, the Potency is reported as 23.1 µM (active).
With `Cc1cccc(NC(=O)Nc2cccc(Oc3c(F)c(F)c(F)c(F)c3F)c2)c1` the “activity change, positive = activation” value was 0.228% (inactive).
For `O=C(NCCCn1ccnc1)c1cc(-c2ccccc2)on1`, the Potency was 14.6 µM (active).
In the case of `CN(c1ccccc1)S(=O)(=O)c1cc(C(=O)N2CCN(c3ncccn3)CC2)ccc1Cl`, the “activity change, positive = activation” value is reported as -4.11% (inactive).
With `O=C(OCCN1C(=O)c2ccccc2C1=O)[C@@H]1CC(O)CN1S(=O)(=O)c1ccccc1[N+](=O)[O-]` (stereo not given in full) the “activity change, positive = activation” value was -0.548% (inactive).
For `CCc1ccc(NC2Nc3cc(C)nn3S2)cc1` (stereo not given), the Potency was 9.2 µM (active).
With `CC(=O)c1sc(N/N=C\c2ccc(C)cc2)nc1C` the Potency was 18.4 µM (active).
For `CC[C@]12c3[nH]c4cc(CCC(=O)N(C)C)ccc4c3CCN1C(=O)[C@@H](CC(=O)NCCCn1ccnc1)C[C@@H]2C(=O)N1CCN(C(=O)C2CC2)CC1`, the “activity change, positive = activation” value was 2.47% (inactive).
For `Cc1ccc(C(=O)NC2CCCC(C)C2C)cc1S(=O)(=O)N1CCCCC1` (stereo not given), the Potency was 18.3 µM (active).
In the case of `CCOC(=O)C1=CN(Cc2ccc(Br)cc2)S(=O)(=O)NC1C` (stereo not given), the “activity change, positive = activation” value is reported as 2.38% (inactive).
With `Cc1ccsc1C(=O)OCC(=O)NCCc1ccccc1` the “activity change, positive = activation” value was 10.7% (inactive).
In the case of `O=C(CSCc1ccc(Cl)cc1)N1CCCCC1`, the Potency is reported as 8.91 µM (active).
With `Nc1ccc(C(=O)NCc2ccccc2)cc1` the “activity change, positive = activation” value was 3.4% (inactive).
With `Cc1ccccc1C(=O)Nc1ccccc1Sc1ccccc1` the “activity change, positive = activation” value was 1.91% (inactive).
For `CN(C)c1nc(=Nc2cccc(Cl)c2)ss1`, the “activity change, positive = activation” value was 2.77% (inactive).
For `C=CCNC(=O)c1csc(-c2ccccc2)n1`, the “activity change, positive = activation” value was 3.59% (inactive).
With `COc1ccc(S(=O)(=O)N(C)C[C@H]2Oc3ccc(NS(=O)(=O)c4cccs4)cc3CC(=O)N([C@H](C)CO)C[C@H]2C)cc1` the “activity change, positive = activation” value was 3.98% (inactive).
For `Cn1nnnc1SCC(=O)Nc1nc2ccccc2s1`, the “activity change, positive = activation” value was 14.9% (inactive).
With `Cc1ccc(C)c(S(=O)(=O)N2CCN(c3ncnc4sccc34)CC2)c1` the “activity change, positive = activation” value was -12.2% (inactive).
For `Cc1ccc(C(=O)c2c(NC(=O)c3ccncc3)sc3c2CCCC3)cc1`, the “activity change, positive = activation” value was -5.11% (inactive).
With `C#CCOCCOCCOCCNc1nc(N2CCN(C(=O)[C@H](CCC(=O)O)n3cc(CN)nn3)CC2)nc(N2CCN(C(=O)[C@H](CCC(=O)O)n3cc(CN)nn3)CC2)n1` the “activity change, positive = activation” value was 0.694% (inactive).
For `COc1ccc(NC(=O)COC(=O)c2n[nH]c3ccccc23)c(OC)c1`, the “activity change, positive = activation” value was -1.81% (inactive).
With `COc1ccc(-c2cc(C(=O)NCCCn3ccnc3)no2)cc1` the “activity change, positive = activation” value was 0.698% (inactive).
For `CCn1c(SCc2ccccc2)nc2c(c1=O)SCC2`, the “activity change, positive = activation” value was 4.43% (inactive).
In the case of `Cc1nc2cc(-c3ccc(F)cc3)nn2c(N2CCOCC2)c1C`, the “activity change, positive = activation” value is reported as 10.7% (inactive).
For `Cc1ccccc1N1CCN(CCCOc2ccc3c(C)cc(=O)oc3c2)CC1`, the “activity change, positive = activation” value was 0.148% (inactive).
In the case of `Cc1ccccc1NC(=O)CSC(=O)c1ccccc1`, the “activity change, positive = activation” value is reported as -4.93% (inactive).
In the case of `O=C(OCCN1C(=O)c2ccccc2C1=O)Oc1ccccc1`, the “activity change, positive = activation” value is reported as 0.764% (inactive).
With `O=C(Nc1ccccc1C(F)(F)F)c1cc(-c2ccc(O)cc2)on1` the “activity change, positive = activation” value was 13.9% (inactive).
With `CCOc1ccc2nc(C(=O)N3CCCC(C)C3)sc2c1` (stereo not given) the Potency was 10.3 µM (active).
With `C#CCOCCOCCOCCNc1nc(N2CCN(C(=O)[C@H](CO)n3cc([C@@H](N)C(C)C)nn3)CC2)nc(N2CCN(C(=O)[C@H](CCC(=O)O)n3cc([C@@H](N)[C@H](C)CC)nn3)CC2)n1` the “activity change, positive = activation” value was 3.78% (inactive).
With `Clc1ccccc1SCc1nc2ccccc2[nH]1` the “activity change, positive = activation” value was 15% (inactive).
In the case of `COc1ccc(C(=O)Nc2cc(S(=O)(=O)N3CCCC3)ccc2Cl)cc1`, the “activity change, positive = activation” value is reported as -0.914% (inactive).
For `COc1cc(C(=O)OCc2cc(=O)n3ccsc3n2)ccc1OC(C)C`, the “activity change, positive = activation” value was 7.03% (inactive).
In the case of `COc1ccc(-c2noc(-c3cccc(OC)c3OC)n2)cc1OC`, the Potency is reported as 3.26 µM (active).
With `Cc1nn(Cc2ccc(Cl)c(Cl)c2)c(C)c1NC(=O)c1cc(C2CC2)on1` the “activity change, positive = activation” value was 2.15% (inactive).
In the case of `CC(CNC(=O)Cn1cnc2c(OCc3ccccc3)ncnc21)c1ccccc1` (stereo not given), the “activity change, positive = activation” value is reported as 1.33% (inactive).
In the case of `COc1ccc(NS(=O)(=O)c2ccc3oc(SCC(N)=O)nc3c2)cc1`, the “activity change, positive = activation” value is reported as -12.5% (inactive).
For `COc1ccccc1-c1sc2ccccc2c1C#CC1(O)CCCCC1`, the “activity change, positive = activation” value was -0.785% (inactive).
With `Cc1cc(=O)oc2cc(OCCC[n+]3ccccc3)ccc12` the “activity change, positive = activation” value was 2.93% (inactive).
For `Cc1cccc(OCC(=O)OCC(=O)Nc2ccc(Cl)cn2)c1`, the “activity change, positive = activation” value was -1.42% (inactive).
With `CCCCCCOC(=O)NCC(O)c1ccccc1` (stereo not given) the Potency was 18.4 µM (active).
With `COc1ccccc1-c1cc(C(=O)N2CCCCC2)no1` the Potency was 3.66 µM (active).
For `CC(C)(C)C(=O)Nc1ccc(-c2cn3cccnc3n2)cc1`, the Potency was 18.3 µM (active).
In the case of `CCCc1cc(=O)oc2c(C)c(OCC(=O)N3CCC(C(=O)O)CC3)ccc12`, the “activity change, positive = activation” value is reported as -1.71% (inactive).
With `O=C(NN=Cc1ccc(N2CCOCC2)cc1)c1cc2ccccc2cc1O` the “activity change, positive = activation” value was -2.13% (inactive).
For `Cc1ccnc(NC(=O)c2ccco2)n1`, the “activity change, positive = activation” value was 4.05% (inactive).
For `C=CC[C@@H](CC(=O)N[C@@H](CO)Cc1ccccc1)C(=O)N[C@H](COC(=O)[C@H](CC=C)CC(=O)OC(C)(C)C)Cc1ccccc1`, the “activity change, positive = activation” value was 10.3% (inactive).
For `COc1ccc(Nc2nc(NCc3ccco3)nc(N/N=C/c3ccccc3Cl)n2)cc1`, the “activity change, positive = activation” value was -0.416% (inactive).
With `CC(=O)Nc1ccc(S(=O)(=O)NCCC(=O)N2CCN(c3ccccc3Cl)CC2)cc1` the “activity change, positive = activation” value was -2.27% (inactive).
With `COc1cccc(Nc2nc(N)c([N+](=O)[O-])c(NCc3ccco3)n2)c1` the “activity change, positive = activation” value was -1.09% (inactive).
With `O=C(COC(=O)c1cccnc1Cl)NC12CC3CC(CC(C3)C1)C2` the “activity change, positive = activation” value was -4.16% (inactive).
For `CSc1ccccc1NC(=O)c1cc(Cl)sc1Cl`, the “activity change, positive = activation” value was -0.581% (inactive).
With `COc1ccccc1CSc1ncc(-c2ccc([N+](=O)[O-])cc2)[nH]1` the “activity change, positive = activation” value was -0.532% (inactive).
With `CCCCNc1c(-c2cccc(Sc3ccc(OC)cc3)c2)nc2ccccn12` the “activity change, positive = activation” value was -5.54% (inactive).
